HttQ103 aggreg – mutant huntingtin aggregation inhibition; PC12 HttQ103-GFP aggregates, Acumen cytometry, 40 h; Potency, µM (top dose mostly 46.1 µM), inactives show top-dose activity change, negative = inhibition, actives largely listed as inhibitors; 1.1% of 220,000 active; AID 1688; further: on the % scale 0 is the no-effect control and ±100 the full control effect; nearly all actives have a fitted effect of over 60% in size
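Aggregate formation scored by laser-scanning cytometer (488 excitation, 500–530 emission) in lysed PC12 cells expressing Q103-GFP after 100 nM tebufenozide induction; library tested in dose series, with ATPLite reagent added in the multiplex.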
HTT ATP protect – Huntington cell model cytoprotection by ATP luminescence | Potency, µM (series often up to 56.4 µM), inactives show cytoprotection (ATP increase), most hits filed as activators | PC12 HTT-Q103 induced, cytoprotection, ATP luminescence, 40 h | 0.14% of 230,000 active; further: % of control where 0% means no effect; nearly all actives have a fitted effect of over 45% in size
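PC12 cells with ecdysone-inducible HTT exon 1 Q103-GFP, induced with 100 nM tebufenozide and co-treated with library compounds in a dose series (1536-well, 1500 cells/well). Cytoprotection read as ATP content by ATPlite luminescence.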
TGFb SMAD3 inh – blocks TGF-b signaling; HepG2 CAGA-GFP TGF-b/SMAD3 reporter, GFP fluorescence, 18 h; TGF-beta stimulated, 500 pg/mL final; Potency, µM (series often up to 46.1 µM), for the others: at the highest dose activity, negative = inhibition, hits mostly inhibitors; 1.2% of 410,000 active; AID 588855; further: on the % scale 0 is the no-effect control and ±100 the full control effect; nearly all actives have a fitted effect of over 65% in size
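Per well, imaged GFP fluorescence of HEPG2 CAGA-GFP cells gives the signal; cells get compound, then TGF-beta (500 pg/mL final), 18 h at 37 degrees C; %Activity versus -TGF-beta and +DMSO controls.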
ATXN2 expr inh – reduces ATXN2 reporter expression in HEK-293 cells. HEK-293 ATXN2-luciferase reporter, luminescence, 24 h. Potency, µM (titrated, usually from 57 µM), inactives show at the highest dose activity change, negative = inhibition, actives largely listed as inhibitors. 0.72% of 360,000 active. AID 1745845; further: on the % scale 0 is the no-effect control and ±100 the full control effect; nearly all actives have a fitted effect of over 55% in size
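ATXN2-luciferase reporter cells (luciferase flanked by upstream and downstream ATXN2 gene portions) were treated 24 h at 37 °C with compounds at up to 57 uM. SteadyGlo luminescence gave expression; GF-AFC fluorescence gave viability.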
HepG2 viability – HepG2 cytotoxicity, counter-screen for TGF-b inhibitors | HepG2 CAGA-GFP viability, ATP luminescence, 18 h | 0.76% of 410,000 active | Potency, µM (titrated, usually from 46.1 µM), for inactives: top-dose activity change, negative = cytotoxicity, most hits filed as cytotoxic | AID 588856
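HepG2 CAGA-GFP cells (1000/well, DMEM with 1% FBS) received compound, then TGF-beta at 500 pg/mL final, and were incubated 18 hours at 37 degrees C. Viability was read by CellTiter-Glo luminescence. Media-only wells were set as complete cell-killing and DMSO as no toxicity.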
ATXN viability – cell viability loss in ATXN counter-screen. S2 cells (HEK-293 line with an ATXN2-luciferase reporter) viability, CellTiter-Fluor protease fluorescence, 24 h. Potency, µM (highest dose often 56.7 µM), usual class: cytotoxic. 0.49% of 400,000 active. AID 651635; further: nearly all actives have a fitted effect of over 40% in size
The depositor's hits bear a star; i = inactive; ? = inconclusive; nt = not tested or not shown; ! = a repeat was not active; [ ] = remark or other dose. Rows were chosen to be rich in hits. Some 2.8% of all compounds tested hit in one or more screens of this group. The call rests on the fitted dose curve; in most records, active means well fitted curve in the direction sought with a large enough effect; inconclusive means small, poorly fitted or top-dose-only effect, or another doubt; inactive means no such curve, though single readings can be large; an effect the other way counts as inactive or inconclusive. Potency means the concentration at half of the fitted maximal effect.

SMILES	HttQ103 aggreg	HTT ATP protect	TGFb SMAD3 inh	ATXN2 expr inh	HepG2 viability	ATXN viability
Nc1c(N(CCC2=CCCCC2)C(=O)COc2ccc(F)cc2Cl)c(=O)[nH]c(=O)n1Cc1ccccc1	nt	nt	3.16µM*	11.2µM*	3.55µM*	nt
COc1ccc2cc(-c3nc(-c4ccc(S(C)=O)cc4)[nH]c3-c3ccncc3)ccc2c1 (stereo unspecified)	nt	nt	nt	-16.9%	nt	nt
O=C(Nc1nnc(-c2ccc3c(c2)CCCC3)o1)c1ccccc1Cl	11.2µM*	-31.4%	?	?	-6.6%	?
Cc1ccccc1Nc1c(-c2cccc(O)c2)nc2ccc(Br)cn12	nt	nt	?	?	-64.9%	?
CC(C)c1cc(C(=O)N2Cc3ccc(CN4CCN(C)CC4)cc3C2)c(O)cc1O	nt	nt	nt	0.217µM*	nt	nt
Cc1ccc(OCC(=O)c2cc(C)n(-c3ccccc3)c2C)c([N+](=O)[O-])n1	?	-11.5%[1.9 µM]	?	3.16µM*	-14.6%	i
Cc1cc(/C=C2\Sc3ccccc3N2C)cc(C)[n+]1CC1CCCO1 (stereo unspecified)	2.82µM*	-62.2%[10 µM]	30.7%	1.19µM*	-17.1%	nt
O=S(=O)(Nc1ccc(O)c2ccccc12)c1ccc(F)cc1	nt	nt	?	31.6µM*	5.01µM*	?
O=c1[nH]c(=O)n([C@H]2C[C@@H](O)[C@@H](CO)O2)cc1F	nt	nt	?	1.09µM*	-36.6%	nt
CCN1CCN(CC(=O)N2N=C(c3cccs3)CC2c2ccc(OC)c(OC)c2)C(=O)C1=O (stereo unspecified)	5.4%	-12.7%	-15.0%	-12.4%	0.5%	i
C=CCC1(O)C=CCC2C3C4C(OC(C)(C)C)C2C1C34 (stereo unspecified)	nt	-15.9%[10 µM]	nt	nt	nt	nt
CCN(CC)S(=O)(=O)c1cc(NC(=O)C2CCN(c3ncnc4sc(C)c(C)c34)CC2)ccc1Cl	nt	nt	?	11.2µM*	-17.0%	?
Cc1cc(Br)cn2c(Cc3ccccc3)c(-c3ccco3)nc12	nt	nt	-29.2%	14.0%	-2.4%	?
C[C@H](CO)N1C[C@H](C)[C@@H](CN(C)Cc2ccc(-c3ccccc3)cc2)Oc2c(NS(=O)(=O)c3cn(C)cn3)cccc2C1=O	nt	nt	3.16µM*	2.4%	3.0%	i
CCN(CC)c1ccc(/C=C/c2cccc[n+]2C)c(OC)c1	nt	nt	25.8%	3.16µM*	-15.9%	8.91µM*
COc1ccc(C2CC(c3ccccc3)Oc3cc(OC)ccc32)cc1 (stereo unspecified)	nt	nt	-5.2%	nt	10.9%	nt
C=C[C@@H]1c2cc(C)ccc2N(S(=O)(=O)c2ccc(C)cc2)[C@H](c2ccc(C(=O)OC)cc2)C1(C#N)C#N	nt	nt	6.9%	nt	13.2%	nt
Cn1nc(CC(=O)Nc2ccc3c(c2)OCCO3)c2ccccc2c1=O	?	0.2%[10 µM]	12.8%	?	-14.5%	i
O=c1c(/C=N/OCc2ccc(Cl)cc2Cl)c[nH]n1-c1cccc(Cl)n1	10µM*	-101.0%	-0.7%	-12.0%	-45.3%	i
COc1ccc(CCN=Cc2c(C)[nH]n(-c3ccc([N+](=O)[O-])cc3)c2=O)cc1OC	4.5%	-34.2%	5.1%	1.9%	-10.1%	i
COc1cccc(N2CCN(c3ncnc4c3cnn4-c3ccc(C)cc3C)CC2)c1	22.4µM*	-124.1%	?	7.94µM*	-60.0%	10µM*
COc1ccc(Cc2c(-c3ccco3)nc3ccc(Br)cn23)c(C)c1	nt	nt	15.8µM*	?	15.8µM*	nt
COc1cc2c(cc1OC)/C(=C/c1ccc(N(C)C)cc1)C=C2	nt	nt	-9.1%	nt	-23.0%	nt
COc1ccc(-n2c(=O)c(-c3ccccc3)nc3cnc(N4CCOCC4)nc32)cc1	nt	15.9%	nt	nt	nt	nt
O=C(NCCCN1CCN(c2ccccc2)CC1)c1cc2c(s1)-c1ccccc1OC2	nt	nt	?	0.0%	14.1µM*	?
SMILES	HttQ103 aggreg	HTT ATP protect	TGFb SMAD3 inh	ATXN2 expr inh	HepG2 viability	ATXN viability
C=CC[C@@H](Cc1ccc(F)cc1)C(=O)OC[C@@H]1CCCN1C(=O)[C@H](CC=C)CC(=O)N(CCO)Cc1ccccc1	nt	nt	?	?	-27.2%	20µM*
Cc1ccc2[nH]c3c(c2c1)CCCC3NC(=O)CCl (stereo unspecified)	nt	nt	?	?	17.8µM*	?
O=C1CC(O)(C(F)(F)F)Oc2c1ccc1ccccc21 (stereo unspecified)	?	-12.4%	15.8µM*	-12.3%	10µM*	i
OC1CCCN(Cc2ccc3ccc4cccc5ccc2c3c45)C1 (stereo unspecified)	?	-106.2%	20µM*	?	-60.0%	?
COC(=O)c1ccccc1C(=O)N1CCc2c(cnc(C)c2CNC(=O)c2ccccc2F)C1	nt	nt	nt	nt	nt	i
Cc1cccc(-n2ncc3c(NC(C)C)ncnc32)c1	11.2µM*	-41.4%[10 µM]	-9.1%	47.2%	-12.0%	i
CCN(Cc1ccccc1)S(=O)(=O)c1ccc(C(=O)N(CCCN(C)C)c2nc3cc4c(cc3s2)OCCO4)cc1	nt	nt	?	?	-92.6%	?
OC1c2cc(Br)ccc2N=C2CCCN21 (stereo unspecified)	nt	nt	?	nt	-103.6%	15.8µM*
Cc1cc(OCCCCCNCCO)cc(C)c1Cl	13.8%	-11.4%[10 µM]	?	?	11.2µM*	i
O=C(Nc1nnc(-c2ccc3c(c2)CCCC3)o1)c1ccccc1	?	-5.7%[10 µM]	?	?	-20.2%	nt
O=C(Cn1cnc([N+](=O)[O-])n1)N/N=C/c1ccccc1O	8.91µM*	-55.4%	-24.3%	-28.0%	3.5%	i
ICCc1ccccc1	nt	-33.3%	nt	nt	nt	nt
COc1cc2c(cc1OC)C(C)N(C(=O)c1cc3c(s1)-c1ccccc1OC3)CC2 (stereo unspecified)	?	nt	11.2µM*	25.1µM*	-29.1%	?
O=C(C[C@H]1C/C=C\C[C@@H](Cc2ccc(F)cc2)C(=O)O[C@H](c2ccccc2)CNC1=O)NCCO	nt	nt	-13.1%	11.5%	12.6µM*	i
CN(C)c1ccc(NC(=O)Nc2csc3ccccc23)cc1	0.7%[9.22 µM]	-26.3%[10 µM]	-10.5%	52.2%	-12.7%	i
O=c1[nH]c(=O)n([C@H]2C[C@H](O)[C@@H](CO)O2)cc1C(F)(F)F	11.1%	nt	-5.7%	2µM*!	-13.1%	i
CCOc1ccc(N2C(=O)CN=C2Nc2ccccc2Cl)cc1	14.4%	5.3%	1.2%	3.0%	-1.7%	i
CCN1C(=O)/C(=C/c2nc3ccccc3c(=O)n2-c2ccccc2)c2ccccc21	?	17.6%[10 µM]	5.7%	?	15.8µM*	?
O=C(C[n+]1cccc2cccc(O)c21)c1ccc(Br)cc1	nt	nt	-9.5%	nt	-7.9%	nt
OC1(c2ccc3c(c2)CN(Cc2ccccn2)CCO3)CCN(c2ccccc2F)CC1	nt	nt	nt	nt	nt	i
Cc1cccc(NS(=O)(=O)c2ccc(NC(=O)CN(c3cc([N+](=O)[O-])ccc3C)S(C)(=O)=O)cc2)c1	?	nt	15.8µM*	?	-2.3%	?

Source: PubChem BioAssay (National Center for Advancing Translational Sciences (NCATS))
